# Measured values: PubChem BioAssay AID2551 (National Center for Advancing Translational Sciences (NCATS), 2010)
# Hit rate of the full screen: of about 310,000 compounds, about 17,000 (5.5%) were called active. Where a call stands in place of a potency, no number is given. About 11% were inconclusive and are not listed. The full list was thinned out, with actives kept by preference. Unmarked numbers belong to inactive results. The call rests on the fitted dose curve; in most records, active means well fitted inhibition curve with a large enough effect; inconclusive means small, poorly fitted or top-dose-only effect, or effect the other way; inactive means no such curve, though single readings can be large or run the other way.
# Target: Nuclear receptor ROR-gamma (Mus musculus) (UniProt P51450)
# Sequence (P51450 whole entry, looked up): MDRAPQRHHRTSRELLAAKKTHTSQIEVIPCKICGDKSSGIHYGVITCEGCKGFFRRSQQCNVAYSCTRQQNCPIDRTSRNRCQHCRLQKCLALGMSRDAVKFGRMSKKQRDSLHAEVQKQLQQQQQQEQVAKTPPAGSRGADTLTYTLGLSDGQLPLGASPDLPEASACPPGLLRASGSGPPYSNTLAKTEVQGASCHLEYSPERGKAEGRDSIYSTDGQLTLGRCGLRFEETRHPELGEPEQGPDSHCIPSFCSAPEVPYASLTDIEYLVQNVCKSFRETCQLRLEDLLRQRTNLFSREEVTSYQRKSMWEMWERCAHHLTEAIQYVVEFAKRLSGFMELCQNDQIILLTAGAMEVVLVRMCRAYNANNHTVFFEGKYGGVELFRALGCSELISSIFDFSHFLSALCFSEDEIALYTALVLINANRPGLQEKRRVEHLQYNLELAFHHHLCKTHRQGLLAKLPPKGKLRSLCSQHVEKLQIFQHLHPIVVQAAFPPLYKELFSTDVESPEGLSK
# Assay: qHTS for inhibitors of ROR gamma transcriptional activity; further: nearly all actives have a fitted effect of over 60% in size
# Details: Drosophila S2 Gal4-RORgamma UAS-luciferase reporter, 20 h; series mostly up to 53.6 µM
# Excerpt: NIH Molecular Libraries Probe Production Network [MLPCN] NIH Chemical Genomics Center [NCGC] MLPCN Grant: R03 DA026211-01 Assay Provider: Dan Littman, New York University Assay Overview: The retinoic acid-related orphan receptor (ROR) gamma is a transcription factor that has a central role in the differentiation of Th17 cells, a subset of T helper cells that secrete the inflammatory cytokines IL-17, IL-17F, and IL-22. Th17 cells have been implicated in graft versus host disease, autoimmune disease and asthma. ROR gamma is induced in naive T helper cells in the presence of TGF-beta combined with IL-6, IL-21, or IL-23, and thereafter directs the expression of the Th17 lineage cytokines. To study the mechanism of action of ROR gamma, an insect cell-based assay was screened. This Drosophila Schneider cell line was stably transfected with two vectors: a gene expressing a fusion of the Gal4 DNA binding domain and ROR gamma transactivation domain under the control of the metallothionine promoter and a Photinus luciferase reporter regulated by the Gal4 binding site enhancer, UAS. […] Small molecule inhibitors of ROR gamma activity are detected by a decrease in luciferase reporter activity.
# Assay Protocol Summary: For screening, 600 cells in 4 uL/well were dispensed into white solid 1536-well plates (Grenier) using a solenoid-based dispenser. Following transfer of 23 nL compound or DMSO vehicle by a pin tool, the plates were incubated 1 hr at ambient temperature, and 1 uL/well copper sulfate (700 uM final concentration) was added. The plates were centrifuged 15 s at 1000 RPM and incubated 20 hr at ambient temperature. After addition of 1.5 uL Photinus luciferase detection reagent, the plates were incubated 10 min at ambient temperature and then read by an ViewLux (Perkin Elmer) to detect luminescence. Keywords: NIH Roadmap, MLPCN, MLI, MLSMR, qHTS, NCGC, qHTS, nuclear hormone receptor, retinoic acid-related orphan receptor, ROR gamma
# Potency means the concentration at half of the fitted maximal effect.
Structure (SMILES),Potency,"activity change, negative = inhibition"
CN(Cc1cccnc1)C(=O)c1cc(COc2ccc3ncccc3c2)on1,4.47 µM (active),–
COc1ccccc1NC(=O)C(C)OC(=O)CC1CCCC1 (stereo not drawn),inactive,–
COCc1nnc(NC(=O)c2ccc3c(c2)OCO3)s1,inactive,–
Cn1c(COc2ccc(Cl)cc2)nc2ccccc2c1=O,inactive,–
CCN(CC)c1ccc(/C=N/NC(=O)c2cnccn2)c(O)c1,1.58 µM (active),–
COc1cc(C(=O)Nc2cc(C(F)(F)F)ccc2N2CCOCC2)ccc1O,inactive,–
CCOC(=O)c1ccc(NC(=O)c2cccnc2)cc1,inactive,–
O=C(Nc1ccc2c(c1)OCCO2)c1cnccn1,inactive,–
O=C(c1cncc(Br)c1)N1CCN(c2ccc([N+](=O)[O-])cc2)CC1,inactive,–
Cn1nccc1C(=O)N1CCCC(C(=O)c2ccc(Oc3ccccc3)cc2)C1 (stereo not drawn),inactive,–
NC(=O)C(=O)N/N=C/c1ccc([N+](=O)[O-])o1,–,-19.4% [at 10 µM]
Cc1cc(C)n(CC(O)COc2ccc(C(C)(C)C)cc2)n1 (stereo not drawn),inactive,–
COc1ccc(-n2nc3c(N4CCC(C(=O)NCc5ccccc5)CC4)nnc(C)c3c2C)cc1,inactive,–
COc1ccc(-c2ccc(CNCCCN3CCOCC3)o2)cc1Cl,inactive,–
Cc1ccc(C)c(C(=O)N2CCC(n3nccc3NC(=O)C3CC3)CC2)c1,inactive,–
Cc1cccc(NC(=S)N2CCC(O)CC2)c1C,inactive,–
O=C(Nc1ccc(S(=O)(=O)Nc2ccccn2)cc1)c1ccccc1,inactive,–
O=C(C1CC1)N1N=C(c2ccc(Br)cc2)CC1(O)C(F)(F)F (stereo not drawn),inactive,–
CCOc1ccc(-c2noc(CCC(=O)NC3CCCC3)n2)cc1OC,inactive,–
COc1cccc(C2CC(c3cccs3)=NN2C(=O)CSC2=NCCS2)c1OC (stereo not drawn),inactive,–
Cc1cccc(C(=O)NC(=S)N2CCN(c3ccc([N+](=O)[O-])cc3)CC2)c1,0.447 µM (active),–
Cc1ccc(-c2csc(N3CCN(c4cc5c(cc4Cl)nc(-c4ccncc4)n5CCOCCO)CC3)n2)cc1,inactive,–

Structure (SMILES),Potency,"activity change, negative = inhibition"
CCOC(=O)c1cn[nH]c1NC(=S)Nc1ccccc1,inactive,–
CCCc1[nH]nc2c1C(c1ccc(OC(=O)c3ccco3)cc1)C(C#N)=C(N)O2 (stereo not drawn),inactive,–
CC(=O)C1=C(O)C(=O)N(c2ccc(Br)cc2)C1c1ccc([N+](=O)[O-])cc1 (stereo not drawn),inactive,–
Cc1ccc(CN2CCNC(=O)C2CC(=O)NCc2csc(C(C)C)n2)cc1 (stereo not drawn),inactive,–
O=C1C=CC(=O)N1c1ccc(N2CCCCC2)cc1,5.62 µM (active),–
CC(=O)Nc1ccc(S(=O)(=O)Oc2ccc(Br)cc2C(=S)N2CCOCC2)cc1,inactive,–
COC(=O)c1ccc(N2CCOCC2)c(NC(=O)c2ccc3c(c2)OCCO3)c1,inactive,–
Cc1nnc(SCC(=O)N/N=C/c2cn(-c3ccccc3)nc2-c2ccc(F)cc2)n1-c1ccccc1,inactive,–
CC(C)c1c(C(=O)N/N=C/c2ccccc2C(=O)O)nnn1-c1nonc1N,inactive,–
CCOC(=O)c1c(NC(=S)NC(=O)c2ccco2)sc2c1CCCC2,3.16 µM (active),–
COc1ccc(C(C)NC(=O)C2CCCC2)cc1 (stereo not drawn),inactive,–
Cc1ccc(C)c(N2CCN(C(=O)Cn3ncn4cccc4c3=O)CC2)c1,inactive,–
CCC(C(=O)NC1CCCCC1)N(C(=O)c1snc(C(N)=O)c1N)c1ccc(OC)cc1OC (stereo not drawn),inactive,–
Cc1ccc(NC(=O)N2CCC(O)(c3cccnc3)CC2)cc1,inactive,–
CCOc1ccc(C)cc1S(=O)(=O)NC1CCCCCC1,inactive,–
O=C(NCc1cccc(CNC(=O)Nc2cccc(O)c2)c1)Nc1cccc(O)c1,inactive,–
Nn1cnnc1N/N=C/c1cc([N+](=O)[O-])c(Cl)cc1Cl,11.2 µM (active),–
COc1cc(NS(=O)(=O)c2ccc(N/C=C(\C=O)c3nc4cc(Cl)ccc4o3)cc2)nc(OC)n1,14.1 µM (active),–
CCC1=Nc2cc(C(=O)NCCN3CCCC3)ccc2Sc2ccc(C)cc21,inactive,–
C=CCn1c2ccccc2c2nnc(SC(CC)C(=O)Nc3nc(C)c(C(=O)OCC)s3)nc21 (stereo not drawn),inactive,–
O=c1oc2ccccc2cc1-c1cn(-c2ccccc2)c(=S)[nH]1,1.26 µM (active),–
COc1cc(/C=C/CO)cc(OC)c1O[C@@H]1O[C@H](CO)[C@@H](O)[C@H](O)[C@H]1O,inactive,–

Structure (SMILES),Potency,"activity change, negative = inhibition"
O=c1ccc2cc(S(=O)(=O)NCCCc3ccccc3)ccc2[nH]1,inactive,–
S=C1SCN(CCN2CCOCC2)CN1Cc1ccccc1,inactive,–
CC(C)[C@@H]1COC(c2cccc(C3=N[C@H](C(C)C)CO3)c2)=N1,inactive,–
COc1ccc(C)cc1S(=O)(=O)Nc1cccc(Cl)c1Cl,inactive,–
O=C1Nc2ccccc2/C1=C/c1ccnc2ccccc12,inactive,–
O=C(NCc1ccccc1)C(c1ccco1)N(C(=O)c1csnn1)c1ccccc1F (stereo not drawn),inactive,–
Cc1cccc(CS(=O)(=O)c2ncc(Cl)c(C(=O)Nc3ccc(F)cc3)n2)c1,6.31 µM (active),–
Cn1cccc1/C=N/NC(=O)CNc1cccc2ccccc12,inactive,–
COc1ccc(CCNS(=O)(=O)c2cn(C)nc2C)cc1,inactive,–
CCOc1ccc(NC(=O)CCCCCN2C(=O)[C@@H]3Cc4ccccc4CN3C2=O)cc1,inactive,–
O=C(CN(CC1CCCO1)C(=O)CNS(=O)(=O)c1ccc(Cl)cc1)NCc1ccccc1 (stereo not drawn),inactive,–
CCN(CC)CCn1c(/N=C/c2cc(Br)ccc2O)nc2ccccc21,3.98 µM (active),–
CCOC(=O)N1CCN(C(=O)c2cn(C)c3ccc(S(=O)(=O)N(CC)CC)cc3c2=O)CC1,inactive,–
COc1ccc(C2(C)NC(=O)N(CC(=O)c3ccc4c(c3)OCO4)C2=O)cc1 (stereo not drawn),inactive,–
Cc1cccc(C(=O)NCCCN2CCCC2=O)c1,inactive,–
Cc1ccc(OS(=O)Nc2cccc3nccnc23)cc1 (stereo not drawn),3.98 µM (active),–
COc1ccc(C(=O)Nc2c(Cl)cc(Cl)cc2C(=O)N2CCC(C)CC2)cc1,inactive,–
CNC(=O)C(NC(=O)c1ccccc1)=C(C)C,inactive,–
Cc1nn(C)cc1S(=O)(=O)N1CCN(c2ccc(F)cc2)CC1,inactive,–
CCOC(=O)C1=C(C)NC(SC)=NC1c1ccccc1 (stereo not drawn),inactive,–
COc1ccc(C2=NN(C(C)=O)C(c3ccccc3)C2)cc1 (stereo not drawn),inactive,–
Cc1cc(C)n(-c2ccc(NC(=O)C3CCCCN3C(=O)c3cccs3)cc2)n1 (stereo not drawn),inactive,–

Structure (SMILES),Potency,"activity change, negative = inhibition"
c1cncc(-c2nc(N3CCNCC3)c3ccccc3n2)c1,inactive,–
CC1CC(C)CN(CCCNC(=O)c2csc3c2CCCCC3)C1 (stereo not drawn),inactive,–
COc1ccc(NC2CCCN(C(=O)c3ccncc3)C2)cc1 (stereo not drawn),inactive,–
CCOC(=O)c1sc(NC(=O)CCN2CCOCC2)c(C(=O)OCC)c1C,inactive,–
Cc1cccc(NC(=O)CCN2CC(C)CC(C)C2)c1 (stereo not drawn),inactive,–
S=C(NC1CCCCC1)NN1CCOCC1,8.91 µM (active),–
COc1ccccc1NC(=O)/C=C/C(=O)O,inactive,–
COc1ccccc1CN1CCCC(N2CCN(c3ccc(F)cc3)CC2)C1 (stereo not drawn),inactive,–
CC(C)(C)c1cc(C(=O)N/N=C/c2ccc([N+](=O)[O-])s2)n[nH]1,inactive,–
CC(C)C(=O)Nc1cccc(NC(=S)NC(=O)C(c2ccccc2)c2ccccc2)c1,7.08 µM (active),–
Cc1c(OC(C)C(=O)NCC2CCC(C(=O)O)CC2)ccc2c1oc(=O)c1ccccc12 (stereo not drawn),inactive,–
COc1ccc(C(=O)O/N=C(\N)Cc2ccc(Cl)cc2Cl)cc1OC,15.8 µM (active),–
COc1cc(C(C(=O)NC2CCCC2)N(C(=O)c2ccco2)c2ccccc2C(C)=O)cc(OC)c1OC (stereo not drawn),inactive,–
COC(=O)Cn1c2ccc(C)cc2c2nc(C)sc21,inactive,–
O=C(Nc1sc2c(c1C(=O)O)CCC2)c1ccccc1F,inactive,–
O=C(Nc1ccc2oc(-c3ccccc3F)nc2c1)c1ccco1,inactive,–
O=S(=O)(c1cccc(Cn2nnc(-c3ccc(F)cc3)n2)c1)N1CCOCC1,inactive,–
CN(CCc1ccccn1)C(=O)c1ccc(OC2CCN(Cc3ccccn3)CC2)cc1,inactive,–
CCN1C(=NCC(C)C)N[C@@H](CCc2ccccc2)[C@H](C(=O)NCC(C)C)[C@H]1C,inactive,–
COc1ccc(-c2cc3n(n2)CCc2nc4ccccc4n2-3)cc1,inactive,–
COc1ccc(C(=O)NC2CC(C)(C)Cc3c2cnn3-c2ccccc2)c(OC)c1 (stereo not drawn),inactive,–
CCCC[C@H]1COCCS(=O)(=O)N1Cc1cccc(Cl)c1,inactive,–

Structure (SMILES),Potency,"activity change, negative = inhibition"
CCCCC(=O)NCc1ccc(F)cc1,inactive,–
COc1cc(/C=N/NC(=S)Nc2cccnc2)cc(OC)c1O,6.31 µM (active),–
COc1ccc(C(=O)C[n+]2ccc(C)cc2)cc1,inactive,–
Cc1c(Cl)c([N+](=O)[O-])nn1Cc1ccc(C(=O)N/N=C\c2cc(Cl)ccc2O)o1,5.01 µM (active),–
c1ccc2c(c1)OCC(c1nn3cnnc3s1)O2 (stereo not drawn),inactive,–
O=C(CNC(=O)[C@@H]1Cc2ccccc2CN1)NC1CCCCC1,inactive,–
CCOC(=O)c1ccc(NC(=O)CNC(=O)c2ccco2)cc1,inactive,–
COc1cc(C(=O)NC(=S)NCc2ccco2)cc(OC)c1OC,6.31 µM (active),–
CC(C)(C)NC(=O)C(c1ccc(Cl)cc1)N(CCO)C(=O)c1snc(C(N)=O)c1N (stereo not drawn),inactive,–
NC(=O)C1CCCN(CC(=O)N2CCN(c3ccccc3)CC2)C1 (stereo not drawn),inactive,–
Cc1ccc2cc3cc(C(=O)N4CCCCCC4)oc3nc2c1,10 µM (active),–
Cc1csc(NC(=O)Nc2ccccc2[N+](=O)[O-])n1,inactive,–
O=C(c1cc(COc2ccc(F)c(F)c2)on1)N1CCOCC1,inactive,–
COc1cccc(CN(C)CC2CCCN(CCc3ccc(Cl)cc3)C2)c1OC (stereo not drawn),inactive,–
O=C1N/C(=C/c2cccn2-c2ccccc2)C(=O)N1c1cccc(Cl)c1,inactive,–
CCn1c(-c2ccoc2C)n[nH]c1=S,11.2 µM (active),–
COCc1ccc(CN2CCC(Oc3ccc(C(=O)NCc4ccccn4)cc3)CC2)o1,inactive,–
CCC(=O)Nc1nnc(S(=O)(=O)N(CC(C)C)c2ccccc2)s1,inactive,–
Cc1cccc(CN2CCC(n3nccc3NC(=O)c3ccccc3C)CC2)n1,inactive,–
O=C(Nc1ccc(NC(=O)c2cccs2)cn1)c1ccco1,11.2 µM (active),–
